Several values for one entry are separate records, joined by “and”; a condition that tells them apart may be missing. Identical values can stand only once. The campaign covered roughly 5,500 compounds. About 2,000 (36%) were called active. Roughly 18% stayed inconclusive and do not appear here. Rule as the data show it: active = normalized growth mostly below about 0.91 (no sharp cut-off); inconclusive = no clear call, values can overlap the other calls; inactive = mostly above about 0.92. The list shows a part of the results. Some compounds were tested as several samples or in several runs, with calls that do not always agree.
Experiment: chemical genetic growth profiling, strain panel (AID 1159580);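 also: tested at 20 µM; growth read once vehicle control cultures reached saturation at 30 °C; 1 = growth at the plate median or of vehicle wells; lower values mean less growth of the strain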
Details: S. cerevisiae deletion strains, growth OD

SMILES: NCCOB(c1ccccc1)c1ccccc1
- normalized growth (locus YAL021C, strain ccr4, stronger effect = lower value): 0.936 (inactive) and 0.969 (inactive)
- normalized growth (locus YAL026C, strain drs2, stronger effect = lower value): 0.153 (active) and 0.218 (active)
- normalized growth (locus YAL030W, strain snc1, stronger effect = lower value): 0.892 (active) and 0.987 (inactive)
- normalized growth (locus YBL061C, strain skt5, stronger effect = lower value): 0.578 (active) and 0.786 (active)
- normalized growth (locus YBR009C, strain hhf1, stronger effect = lower value): 0.758 (active) and 0.788 (active)
- normalized growth (locus YBR023C, strain chs3, stronger effect = lower value): 0.925 (inactive) and 0.92 (inactive)
- normalized growth (locus YBR171W, strain sec66, stronger effect = lower value): 0.968 (inactive) and 0.998 (inactive)
- normalized growth (locus YBR231C, strain swc5, stronger effect = lower value): 1.03 (inactive) and 1 (inactive)
- normalized growth (locus YBR279W, strain paf1, stronger effect = lower value): 0.46 (active) and 0.808 (active)
- normalized growth (locus YCL011C, strain gbp2, stronger effect = lower value): 0.879 (active) and 0.913 (inactive)
- normalized growth (locus YCL016C, strain dcc1, stronger effect = lower value): 1.01 (inactive) and 0.977 (inactive)
- normalized growth (locus YCL061C, strain MRC1, stronger effect = lower value): 0.827 (active) and 0.759 (active)
- normalized growth (locus YCL069W, strain vba3, stronger effect = lower value): 0.437 (active) and 0.312 (active)
- normalized growth (locus YCR088W, strain abp1, stronger effect = lower value): 0.604 (active) and 0.524 (active)
- normalized growth (locus YDL005C, strain med2, stronger effect = lower value): 1 (inactive) and 1.03 (inactive)
- normalized growth (locus YDL040C, strain nat1, stronger effect = lower value): 1.01 (inactive) and 1.02 (inactive)
- normalized growth (locus YDR001C, strain nth1, stronger effect = lower value): 0.651 (active) and 0.789 (active)
- normalized growth (locus YDR069C, strain doa4, stronger effect = lower value): 1.02 (inactive) and 1.01 (inactive)
- normalized growth (locus YDR137W, strain rgp1, stronger effect = lower value): 0.997 (inactive) and 0.987 (inactive)
- normalized growth (locus YDR159W, strain sac3, stronger effect = lower value): 1.03 (inactive) and 1.06 (inactive)
- normalized growth (locus YDR195W, strain ref2): 1.11 (inactive) and 1.07 (inactive)
- normalized growth (locus YDR297W, strain sur2, stronger effect = lower value): 1.01 (inactive) and 0.979 (inactive)
- normalized growth (locus YDR334W, strain swr1, stronger effect = lower value): 0.472 (active) and 0.793 (active)
- normalized growth (locus YDR335W, strain msn5, stronger effect = lower value): 1 (inactive) and 0.991 (inactive)
- normalized growth (locus YDR392W, strain spt3, stronger effect = lower value): 0.423 (active) and 0.451 (active)
- normalized growth (locus YEL003W, strain gim4, stronger effect = lower value): 1.02 (inactive) and 0.999 (inactive)
- normalized growth (locus YEL037C, strain rad23, stronger effect = lower value): 1.01 (inactive)
- normalized growth (locus YEL061C, strain CIN8 (second series), stronger effect = lower value): 1.01 (inactive)
- normalized growth (locus YER015W, strain faa2, stronger effect = lower value): 0.528 (active) and 0.733 (active)
- normalized growth (locus YER016W, strain bim1, stronger effect = lower value): 1.02 (inactive)
- normalized growth (locus YER111C, strain swi4, stronger effect = lower value): 1.02 (inactive) and 1.01 (inactive)
- normalized growth (locus YER155C, strain BEM2 (second series), stronger effect = lower value): 0.815 (active) and 0.926 (inactive)
- normalized growth (locus YFR010W, strain ubp6, stronger effect = lower value): 0.351 (active) and 0.387 (active)
- normalized growth (locus YGL167C, strain pmr1, stronger effect = lower value): 1.04 (inactive) and 1.05 (inactive)
- normalized growth (locus YGL173C, strain kem1, stronger effect = lower value): 0.927 (inactive) and 0.93 (inactive)
- normalized growth (locus YGL227W, strain vid30, stronger effect = lower value): 0.602 (active) and 0.427 (active)
- normalized growth (locus YGL240W, strain doc1, stronger effect = lower value): 0.822 (active) and 0.865 (active)
- normalized growth (locus YGL253W, strain hxk2, stronger effect = lower value): 0.468 (active) and 0.384 (active)
- normalized growth (locus YHR013C, strain ard1, stronger effect = lower value): 0.432 (active) and 0.49 (active)
- normalized growth (locus YHR027C, strain rpn1, stronger effect = lower value): 0.799 (active) and 0.766 (active)
- normalized growth (locus YHR030C, strain SLT2, stronger effect = lower value): 0.106 (active)
- normalized growth (locus YHR079C, strain IRE1, stronger effect = lower value): 0.11 (active)
- normalized growth (locus YHR142W, strain chs7, stronger effect = lower value): 0.882 (inactive) and 0.977 (inactive)
- normalized growth (locus YJL092W, strain hpr5, stronger effect = lower value): 0.334 (active) and 0.399 (active)
- normalized growth (locus YJL095W, strain BCK1 (second series), stronger effect = lower value): 0.887 (active) and 0.923 (inactive)
- normalized growth (locus YJL095W, strain BCK1, stronger effect = lower value): 0.106 (active)
- normalized growth (locus YJL115W, strain asf1, stronger effect = lower value): 0.85 (active) and 0.877 (active)
- normalized growth (locus YJL129C, strain trk1, stronger effect = lower value): 0.965 (inactive) and 0.979 (inactive)
- normalized growth (locus YJL154C, strain vps35, stronger effect = lower value): 0.454 (active) and 0.657 (active)
- normalized growth (locus YJL164C, strain tpk1, stronger effect = lower value): 0.824 (active) and 0.786 (active)
- normalized growth (locus YJL166W, strain qcr8, stronger effect = lower value): 0.841 (active) and 0.839 (active)
- normalized growth (locus YJL187C, strain SWE1, stronger effect = lower value): 0.798 (active)
- normalized growth (locus YJR066W, strain TOR1, stronger effect = lower value): 0.00283 (active)
- normalized growth (locus YKL160W, strain elf1, stronger effect = lower value): 0.717 (active) and 0.751 (active)
- normalized growth (locus YKR026C, strain gcn3, stronger effect = lower value): 0.381 (active) and 0.353 (active)
- normalized growth (locus YKR091W, strain srl3, stronger effect = lower value): 0.357 (active) and 0.316 (active)
- normalized growth (locus YLL001W, strain dnm1, stronger effect = lower value): 0.995 (inactive) and 0.946 (inactive)
- normalized growth (locus YLL026W, stronger effect = lower value): 0.836 (active) and 0.998 (inactive)
- normalized growth (locus YLL041C, strain sdh2, stronger effect = lower value): 0.868 (active) and 0.944 (inactive)
- normalized growth (locus YLR027C, strain aat2, stronger effect = lower value): 0.694 (active) and 0.939 (inactive)
- normalized growth (locus YLR113W, strain HOG1, stronger effect = lower value): 0.141 (active)
- normalized growth (locus YLR221C, strain rsa3, stronger effect = lower value): 0.372 (active) and 0.709 (active)
- normalized growth (locus YLR258W, strain gsy2, stronger effect = lower value): 0.578 (active) and 0.778 (active)
- normalized growth (locus YLR262C, strain YPT6 (second series), stronger effect = lower value): 0.923 (inactive) and 0.845 (active)
- normalized growth (locus YLR320W, strain mms22, stronger effect = lower value): 0.973 (inactive) and 1 (inactive)
- normalized growth (locus YLR342W, strain FKS1, stronger effect = lower value): 0.841 (active) and 0.823 (active)
- normalized growth (locus YLR357W, strain rsc2, stronger effect = lower value): 0.629 (active)
- normalized growth (locus YLR370C, strain arc18, stronger effect = lower value): 0.44 (active) and 0.485 (active)
- normalized growth (locus YLR384C, strain iki3, stronger effect = lower value): 1.02 (inactive)
- normalized growth (locus YML120C, strain ndi1, stronger effect = lower value): 0.961 (inactive) and 0.993 (inactive)
- normalized growth (locus YMR058W, strain fet3, stronger effect = lower value): 0.167 (active) and 0.157 (active)
- normalized growth (locus YMR125W, strain sto1, stronger effect = lower value): 0.759 (active) and 0.824 (active)
- normalized growth (locus YMR129W, stronger effect = lower value): 0.507 (active) and 0.306 (active)
- normalized growth (locus YMR205C, strain PFK2, stronger effect = lower value): 0.937 (inactive) and 0.943 (inactive)
- normalized growth (locus YMR231W, strain pep5, stronger effect = lower value): 0.247 (active) and 0.309 (active)
- normalized growth (locus YNL071W, strain lat1, stronger effect = lower value): 0.248 (active) and 0.315 (active)
- normalized growth (locus YNL183C, strain NPR1, stronger effect = lower value): 0.000102 (active)
- normalized growth (locus YNL209W, strain ssb2, stronger effect = lower value): 0.699 (active) and 0.694 (active)
- normalized growth (locus YNL248C, strain rpa49, stronger effect = lower value): 0.693 (active) and 0.758 (active)
- normalized growth (locus YNL322C, strain KRE1 (second series), stronger effect = lower value): 1.04 (inactive) and 1.03 (inactive)
- normalized growth (locus YNR049C, strain mso1, stronger effect = lower value): 0.585 (active) and 0.756 (active)
- normalized growth (locus YOR001W, strain rrp6, stronger effect = lower value): 0.947 (inactive) and 1 (inactive)
- normalized growth (locus YOR070C, strain gyp1, stronger effect = lower value): 0.657 (active) and 0.767 (active)
- normalized growth (locus YOR080W, strain dia2, stronger effect = lower value): 1.02 (inactive)
- normalized growth (locus YOR083W, strain WHI5, stronger effect = lower value): 0.202 (active) and 0.184 (active)
- normalized growth (locus YOR106W, strain vam3, stronger effect = lower value): 0.688 (active) and 0.741 (active)
- normalized growth (locus YOR231W, strain MKK1, stronger effect = lower value): 0.0985 (active)
- normalized growth (locus YOR265W, strain rbl2, stronger effect = lower value): 0.79 (active) and 0.861 (active)
- normalized growth (locus YOR270C, strain vph1, stronger effect = lower value): 0.934 (inactive) and 0.992 (inactive)
- normalized growth (locus YOR290C, strain snf2, stronger effect = lower value): 0.895 (inactive) and 0.926 (inactive)
- normalized growth (locus YPL051W, strain arl3, stronger effect = lower value): 0.622 (active) and 0.599 (active)
- normalized growth (locus YPL078C, strain atp4, stronger effect = lower value): 0.967 (inactive) and 0.972 (inactive)
- normalized growth (locus YPL106C, strain sse1, stronger effect = lower value): 0.891 (inactive) and 0.792 (active)
- normalized growth (locus YPL240C, strain hsp82, stronger effect = lower value): 1.02 (inactive) and 0.932 (inactive)
- normalized growth (locus YPL256C, strain CLN2, stronger effect = lower value): 0.118 (active)

Source: PubChem BioAssay AID1159580 (chemical genetic matrix, 2015)
